Data on 18 compounds can be found in PubChem BioAssay (Tox21).

A short description of test [1]: Human pregnane X receptor (PXR) small molecule agonists, qHTS cell viability counter screen (AID 1346977). Note: nearly all actives have a fitted effect of over 50% in size. In short, it runs like this:
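Same-well viability read: CellTiter-Fluor added after 23 hr compound exposure, fluorescence measured 1 hr later. Cells were PXR-Luc HepG2 seeded at 2,000/well in 5% charcoal-stripped FBS medium, rested 5 hr before dosing at 37 C.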

Test [2] is described as follows: Caspase-3/7 induction in HepG2 cells by small molecules, qHTS assay (AID 1346978). Note: nearly all actives have a fitted effect of over 15% in size. Put shortly:
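Caspase-3/7 induction was measured by Caspase-Glo 3/7 luminescence (30 min, room temperature) after a 17 hr compound exposure of wild-type HepG2 cells seeded at 2,000 per well and pre-incubated 5 hr.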
Background: qHTS replaces the single test concentration by a dilution series.

A short description of test [3]: Caspase-3/7 induction in CHO-K1 cells by small molecules, qHTS cell viability counter screen (AID 1346979). Note: nearly all actives have a fitted effect of over 35% in size. Put shortly:
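Cytotoxicity counter screen: CellTiter-Fluor added to compound-treated wild-type CHO-K1 cells at 16 h (37C, 5% CO2), fluorescence measured 1 h later; same wells as caspase-3/7 measurement.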

Test [4] is described as follows: Caspase-3/7 induction in CHO-K1 cells by small molecules, qHTS assay (AID 1346980). Note: nearly all actives have a fitted effect of over 15% in size. In short, it runs like this: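 Luminescent Caspase-Glo 3/7 read (30min, room temperature) quantified apoptosis induction. Cells were wild-type CHO-K1, treated with compound for 17hr at 37 C and 5% CO2.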
Test [5] in a line: Caspase-3/7 induction in HepG2 cells by small molecules, qHTS cell viability counter screen (AID 1346981). Note: series mostly up to about 92 µM; nearly all actives have a fitted effect of over 30% in size. In short, it runs like this: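 Counter screen for cytotoxicity: HepG2 exposed 16 hr to compounds, then CellTiter-Fluor viability signal (fluorescence, 1 hr reagent incubation).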
For test [6], the target named is Nuclear receptor subfamily 1 group I member 2 (Rattus norvegicus) (UniProt Q9R1A7). As to the kind of experiment: Rat pregnane X receptor (rPXR) activation by small molecules, qHTS assay (AID 1346983). Note: nearly all actives have a fitted effect of over 20% in size. The conditions noted are these: rPXR luciferase reporter cells, One-Glo luminescence, 24 h; stronger effect = higher value. Put shortly:
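Luminescent readout (One-Glo luciferase, 30 min room temperature) followed 24 hr compound treatment at 37 C of rPXR cells plated 2,000 per well and preincubated 5hr; qHTS format with compounds delivered in DMSO.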

Test [7] has as its target Voltage-gated inwardly rectifying potassium channel KCNH2 (Homo sapiens) (UniProt Q12809). Put plainly: Human Ether-a-go-go-Related Gene (hERG) channel small molecule antagonists: fluorescence cell-based qHTS assay (AID 1671200). Note: series mostly up to about 77 µM; nearly all actives have a fitted effect of over 50% in size. Put shortly: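 Thallium flux as potassium surrogate: FluxOR II dye loaded 1 h at room temperature into hERG-expressing U2OS cells, then stimulus buffer added after 10 min. Kinetic 480 nm excitation/540 nm emission read, 2 min.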
Background: Block of hERG is tested as a sign of cardiac risk.

For test [8], the target named is Cytochrome P450 2D6 (Homo sapiens) (UniProt P10635). As to the kind of experiment: Cytochrome P450 Family 2 Subfamily D Member 6 (CYP2D6) small molecule antagonists: luciferase reporter qHTS assay (AID 1671196). For activity change, negative = inhibition: series mostly up to about 120 µM. Note: nearly all actives have a fitted effect of over 50% in size. Note: potency is the fitted concentration of half-maximal effect. Put shortly:
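Inhibition of CYP2D6 was gauged by loss of luminescence, since light produced tracks the luciferin generated from a proluciferin substrate. A 10 min room-temperature preincubation preceded 1 h NADPH-supported turnover.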
A general note: In a reporter assay the amount or activity of a reporter protein is the signal.

Test [9] addresses Cytochrome P450 2C19 (Homo sapiens) (UniProt P33261). As to the kind of experiment: Cytochrome P450 Family 2 Subfamily C Member 19 (CYP2C19) small molecule antagonists: luciferase reporter qHTS assay (AID 1671197). For activity change, negative = inhibition: series mostly up to about 120 µM. Note: nearly all actives have a fitted effect of over 65% in size. Note: potency is the fitted concentration of half-maximal effect. Put shortly: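 Relative luminescence units recorded 20 min after the detection reagent stopped a 1 h, 37C CYP2C19 reaction on proluciferin substrate, which was started by NADPH regeneration following 10 min room-temperature compound preincubation; ketoconazole positive control.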

Test [10] addresses Cytochrome P450 1A2 (Homo sapiens) (UniProt P05177). Put plainly: Cytochrome P450 Family 1 Subfamily A Member 2 (CYP1A2) small molecule antagonists: luciferase reporter qHTS assay (AID 1671199). For activity change, negative = inhibition: series mostly up to about 120 µM. Note: nearly all actives have a fitted effect of over 50% in size. Note: potency is the fitted concentration of half-maximal effect. Put shortly: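 Signal from luciferin formed by CYP1A2 from a proluciferin substrate is read as luminescence, expressed in relative luminescence units. Compounds sit with enzyme 10 min, NADPH-driven reaction runs 1 h, all at room temperature.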

Test [11] deals with Cytochrome P450 3A4 (Homo sapiens) (UniProt P08684). Put plainly: Cytochrome P450 Family 3 Subfamily A Member 4 (CYP3A4) small molecule antagonists: luciferase reporter qHTS assay (AID 1671201). For activity change, negative = inhibition: series mostly up to about 120 µM. Note: nearly all actives have a fitted effect of over 50% in size. Note: potency is the fitted concentration of half-maximal effect. Put shortly: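 Recombinant human CYP3A4 converts a proluciferin substrate to luciferin over 1 h at room temperature after NADPH regeneration solution is added (compound preincubated 10 min); detection reagent stops reaction, luminescence read 20 min later as relative units.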

Test [12] has as its target Nuclear receptor subfamily 1 group I member 2 (Homo sapiens) (UniProt O75469). As to the kind of experiment: Human pregnane X receptor (PXR) small molecule agonists, qHTS assay (AID 1346982). Note: nearly all actives have a fitted effect of over 35% in size. Note: potency is the fitted concentration of half-maximal effect. In short, it runs like this:
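Luminescence (ONE-Glo, 30 min RT) after 24 hr compound exposure of PXR-Luc HepG2 cells; cells rested 5 hr post-plating in 5% charcoal-stripped FBS medium.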

The target is the same in test [13]. As to the kind of experiment: CYP3A4 induction through human pregnane X receptor (PXR) by small molecules, qHTS assay (AID 1346984). Note: nearly all actives have a fitted effect of over 40% in size. Put shortly: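 DPX-2 reporter cells; 24h cpd, 37C; Luciferin-IPA 3uM final x3h; One-Glo 30 min RT; lumi read.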
For test [14] the target is unchanged. Put plainly: Human pregnane X receptor (PXR) activation by small molecules, qHTS assay (AID 1346985). Note: nearly all actives have a fitted effect of over 40% in size. Put shortly:
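DPX-2 cells (HepG2 co-transfected with a PXR response element and a CYP3A4-promoter luciferase construct) were seeded at 2,000 per well, rested 5 hr at 37C, then exposed to DMSO-dissolved compounds for 24 hr. Activation was read as luciferase luminescence.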

Test [15] deals with Cytochrome P450 2C9 (Homo sapiens) (UniProt P11712). Put plainly: Cytochrome P450 Family 2 Subfamily C Member 9 (CYP2C9) small molecule antagonists: luciferase reporter qHTS assay (AID 1671198). For activity change, negative = inhibition: series mostly up to about 120 µM. Note: nearly all actives have a fitted effect of over 50% in size. Note: potency is the fitted concentration of half-maximal effect. Put shortly: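 Enzyme-substrate mix preincubated with compound 10 min at room temperature; reaction started with NADPH regeneration solution, 1 h 37C. Luminescent luciferin product read after 20 min detection reagent.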

Unmarked numbers belong to inactive results. Inconclusive results are not listed. Active and inactive are the calls of the source. Calls come from the whole dose curve; as a rule, active = well fitted curve in the direction sought with a large enough effect in the repeat runs; inconclusive = weak or mixed curves; inactive = no such curve, though single readings can be large; an effect the other way counts as inactive or inconclusive.
% is set by controls: 0 for no effect and ±100 for the full control effect.

Chain of Cytochrome P450 2C19 (Homo sapiens) (P33261 whole entry, looked up): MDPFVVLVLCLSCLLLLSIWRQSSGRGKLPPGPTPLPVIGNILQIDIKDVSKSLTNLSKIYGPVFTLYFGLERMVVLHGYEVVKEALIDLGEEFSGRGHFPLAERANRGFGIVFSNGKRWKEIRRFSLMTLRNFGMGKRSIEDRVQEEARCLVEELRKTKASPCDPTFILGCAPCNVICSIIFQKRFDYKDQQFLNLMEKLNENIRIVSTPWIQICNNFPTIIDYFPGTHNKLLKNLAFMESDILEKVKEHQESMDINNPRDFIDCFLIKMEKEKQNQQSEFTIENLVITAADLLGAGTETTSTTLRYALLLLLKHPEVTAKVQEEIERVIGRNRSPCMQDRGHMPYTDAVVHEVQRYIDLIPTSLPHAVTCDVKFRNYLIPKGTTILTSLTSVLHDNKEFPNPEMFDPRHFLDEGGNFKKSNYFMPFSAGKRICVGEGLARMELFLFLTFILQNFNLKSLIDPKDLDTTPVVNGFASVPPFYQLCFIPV
Chain of Cytochrome P450 1A2 (Homo sapiens) (P05177 whole entry, looked up): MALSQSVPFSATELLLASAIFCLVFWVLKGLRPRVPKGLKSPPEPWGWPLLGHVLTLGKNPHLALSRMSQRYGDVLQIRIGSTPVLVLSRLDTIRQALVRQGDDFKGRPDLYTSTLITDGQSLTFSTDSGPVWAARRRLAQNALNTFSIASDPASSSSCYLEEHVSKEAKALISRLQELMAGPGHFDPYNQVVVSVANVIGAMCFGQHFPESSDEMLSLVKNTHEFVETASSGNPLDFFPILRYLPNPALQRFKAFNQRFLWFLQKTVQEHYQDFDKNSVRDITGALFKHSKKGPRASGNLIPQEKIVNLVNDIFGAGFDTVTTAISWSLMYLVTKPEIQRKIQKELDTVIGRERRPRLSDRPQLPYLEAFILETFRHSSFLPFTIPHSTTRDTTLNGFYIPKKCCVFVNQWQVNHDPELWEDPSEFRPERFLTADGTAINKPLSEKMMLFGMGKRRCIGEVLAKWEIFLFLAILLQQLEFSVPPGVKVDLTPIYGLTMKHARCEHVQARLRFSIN
Chain of Cytochrome P450 2D6 (Homo sapiens) (P10635 whole entry, looked up): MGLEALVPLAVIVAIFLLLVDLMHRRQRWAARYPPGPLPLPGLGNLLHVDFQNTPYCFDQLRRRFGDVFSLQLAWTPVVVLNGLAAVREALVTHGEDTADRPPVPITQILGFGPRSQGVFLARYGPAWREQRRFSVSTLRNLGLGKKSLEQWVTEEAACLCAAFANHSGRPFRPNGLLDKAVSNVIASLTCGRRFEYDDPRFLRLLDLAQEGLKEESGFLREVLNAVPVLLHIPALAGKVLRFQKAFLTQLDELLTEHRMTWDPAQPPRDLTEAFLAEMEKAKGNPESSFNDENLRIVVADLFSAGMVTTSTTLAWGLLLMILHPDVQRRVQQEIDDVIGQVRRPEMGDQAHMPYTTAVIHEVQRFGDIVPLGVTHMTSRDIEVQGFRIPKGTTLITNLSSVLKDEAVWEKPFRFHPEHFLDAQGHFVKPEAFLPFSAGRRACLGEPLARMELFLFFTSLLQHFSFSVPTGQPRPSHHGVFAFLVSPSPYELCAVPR
Chain of Cytochrome P450 2C9 (Homo sapiens) (P11712 whole entry, looked up): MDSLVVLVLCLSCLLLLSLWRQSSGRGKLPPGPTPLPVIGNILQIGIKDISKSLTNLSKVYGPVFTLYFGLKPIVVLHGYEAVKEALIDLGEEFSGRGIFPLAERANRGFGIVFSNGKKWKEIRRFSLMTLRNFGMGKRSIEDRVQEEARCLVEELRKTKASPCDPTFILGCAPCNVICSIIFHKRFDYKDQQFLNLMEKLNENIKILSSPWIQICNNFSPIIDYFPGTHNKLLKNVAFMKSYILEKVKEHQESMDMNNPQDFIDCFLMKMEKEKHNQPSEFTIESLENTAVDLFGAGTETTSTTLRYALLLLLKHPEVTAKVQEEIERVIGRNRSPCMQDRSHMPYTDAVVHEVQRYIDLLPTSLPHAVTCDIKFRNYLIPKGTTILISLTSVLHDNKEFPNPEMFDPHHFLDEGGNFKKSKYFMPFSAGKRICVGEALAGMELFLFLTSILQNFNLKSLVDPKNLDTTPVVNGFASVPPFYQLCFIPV
Chain of Nuclear receptor subfamily 1 group I member 2 (Homo sapiens) (O75469 whole entry, looked up): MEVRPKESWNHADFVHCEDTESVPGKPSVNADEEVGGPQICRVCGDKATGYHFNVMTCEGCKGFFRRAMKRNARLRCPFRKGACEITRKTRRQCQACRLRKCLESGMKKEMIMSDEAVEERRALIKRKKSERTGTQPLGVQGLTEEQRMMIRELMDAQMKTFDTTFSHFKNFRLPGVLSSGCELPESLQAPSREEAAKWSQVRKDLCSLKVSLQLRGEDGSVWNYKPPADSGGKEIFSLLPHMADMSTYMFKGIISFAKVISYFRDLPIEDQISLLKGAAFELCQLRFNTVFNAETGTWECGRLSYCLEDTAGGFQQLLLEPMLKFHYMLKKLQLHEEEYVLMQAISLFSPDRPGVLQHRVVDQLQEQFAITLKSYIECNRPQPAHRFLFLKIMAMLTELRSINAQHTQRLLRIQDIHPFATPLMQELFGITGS
Chain of Nuclear receptor subfamily 1 group I member 2 (Rattus norvegicus) (Q9R1A7 whole entry, looked up): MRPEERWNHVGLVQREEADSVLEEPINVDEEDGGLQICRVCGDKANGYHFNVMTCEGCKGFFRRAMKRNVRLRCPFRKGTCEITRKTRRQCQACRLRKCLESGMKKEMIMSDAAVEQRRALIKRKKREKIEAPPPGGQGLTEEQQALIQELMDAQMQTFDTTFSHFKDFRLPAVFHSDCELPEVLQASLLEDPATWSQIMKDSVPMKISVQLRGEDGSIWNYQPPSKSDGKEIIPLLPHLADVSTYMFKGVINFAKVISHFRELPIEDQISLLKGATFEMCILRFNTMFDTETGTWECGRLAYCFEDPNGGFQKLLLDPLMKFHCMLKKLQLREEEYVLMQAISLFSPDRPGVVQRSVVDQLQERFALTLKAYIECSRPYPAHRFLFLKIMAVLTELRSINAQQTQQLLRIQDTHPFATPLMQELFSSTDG
Chain of Cytochrome P450 3A4 (Homo sapiens) (P08684 whole entry, looked up): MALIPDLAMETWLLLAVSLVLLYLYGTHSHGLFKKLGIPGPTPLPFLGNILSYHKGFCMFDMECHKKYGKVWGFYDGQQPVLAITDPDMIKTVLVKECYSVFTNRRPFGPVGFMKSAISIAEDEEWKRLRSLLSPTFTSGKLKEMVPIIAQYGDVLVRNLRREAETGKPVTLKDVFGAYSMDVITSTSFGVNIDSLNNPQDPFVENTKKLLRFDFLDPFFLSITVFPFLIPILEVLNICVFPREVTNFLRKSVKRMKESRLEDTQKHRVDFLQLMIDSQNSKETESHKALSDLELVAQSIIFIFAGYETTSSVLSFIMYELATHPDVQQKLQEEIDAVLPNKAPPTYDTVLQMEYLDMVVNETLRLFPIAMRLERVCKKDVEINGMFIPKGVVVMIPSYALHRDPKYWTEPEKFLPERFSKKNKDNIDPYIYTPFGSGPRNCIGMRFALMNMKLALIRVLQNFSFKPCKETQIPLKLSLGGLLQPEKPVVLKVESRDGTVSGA
Chain of Voltage-gated inwardly rectifying potassium channel KCNH2 (Homo sapiens) (Q12809 whole entry, looked up): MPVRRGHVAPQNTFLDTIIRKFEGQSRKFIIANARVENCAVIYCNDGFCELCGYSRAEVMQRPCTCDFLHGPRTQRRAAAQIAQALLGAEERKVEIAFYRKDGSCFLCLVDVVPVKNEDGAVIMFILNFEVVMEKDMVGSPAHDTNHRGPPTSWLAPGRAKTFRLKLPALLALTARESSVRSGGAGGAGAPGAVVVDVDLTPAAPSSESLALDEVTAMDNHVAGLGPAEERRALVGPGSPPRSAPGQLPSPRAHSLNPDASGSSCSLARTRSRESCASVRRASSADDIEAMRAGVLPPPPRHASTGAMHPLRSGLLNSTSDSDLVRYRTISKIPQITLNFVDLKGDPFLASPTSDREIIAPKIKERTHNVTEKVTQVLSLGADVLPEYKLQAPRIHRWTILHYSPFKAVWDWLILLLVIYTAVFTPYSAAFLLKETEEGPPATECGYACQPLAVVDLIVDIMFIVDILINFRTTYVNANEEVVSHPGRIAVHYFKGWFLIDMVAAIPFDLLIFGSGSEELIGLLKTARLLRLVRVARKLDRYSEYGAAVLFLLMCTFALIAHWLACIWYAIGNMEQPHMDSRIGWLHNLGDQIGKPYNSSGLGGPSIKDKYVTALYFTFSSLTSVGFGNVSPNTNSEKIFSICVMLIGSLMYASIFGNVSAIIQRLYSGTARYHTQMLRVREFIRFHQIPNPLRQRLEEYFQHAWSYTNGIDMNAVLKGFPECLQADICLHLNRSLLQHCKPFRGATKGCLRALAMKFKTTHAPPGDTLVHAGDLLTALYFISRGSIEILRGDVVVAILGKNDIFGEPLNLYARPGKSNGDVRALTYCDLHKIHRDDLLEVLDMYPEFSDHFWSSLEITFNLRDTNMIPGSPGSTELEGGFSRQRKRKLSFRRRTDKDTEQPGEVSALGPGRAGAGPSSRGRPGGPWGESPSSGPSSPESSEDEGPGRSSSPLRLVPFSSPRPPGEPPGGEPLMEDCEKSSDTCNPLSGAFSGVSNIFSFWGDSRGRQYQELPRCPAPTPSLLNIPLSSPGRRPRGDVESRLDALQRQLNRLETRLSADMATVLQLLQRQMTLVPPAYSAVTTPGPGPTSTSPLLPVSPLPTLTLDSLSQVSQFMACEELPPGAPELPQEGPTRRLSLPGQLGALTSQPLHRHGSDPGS

For the compound `N[C@@H](CCC(=O)N[C@@H](CS)C(=O)NCC(=O)O)C(=O)O`, the activity change, negative = cytotoxicity in [1] is 1.19% [at 19 µM]; in test [3], 5.61% [at 19 µM]; in test [5], -0.0408% [at 19 µM]. Besides, in test [2], the caspase activation was -1.46% [at 19 µM]. Besides, the caspase-3/7 activation in [4] was -0.229% [at 19 µM]. In addition, the max activation in [6] was 3.38%. For the same compound, the activity change, negative = inhibition in [7] was 7.2% [at 15.8 µM].

As to `CCCCCCOc1ccccc1C(N)=O`, the Potency entry in [1], in [2], in test [8], in [7] and in test [11] was “inactive” each time. In addition, the max activation in test [6] was 6.49%. For the same compound, the Potency is 17.4 µM (active) in test [9] and 13.8 µM (active) in test [10].

`O=Cc1ccc(Cl)c(Cl)c1`: the Potency result in [1], in test [2], in [3], in [12], in test [8] and in test [9] was “inactive” throughout. The Potency result in test [7] and in test [11] was “inactive” throughout.

Regarding `O=C(NCCN1CCOCC1)c1ccc(Cl)cc1`, the Potency result in [1], in [2], in test [3], in [12], in test [13] and in test [14] was “inactive” each time. Moreover, the Potency result in test [15], in test [10], in test [7] and in [11] was “inactive” each time. For the same compound, in test [6], the max activation was 1.47%. In [9], the Potency was 34.7 µM (active).

`CC(=O)OC(C)OC(=O)C(C)c1ccc(-c2ccccc2)c(F)c1` (centres undefined): the Potency entry in test [1], in test [2], in test [5], in test [12], in test [7] and in test [11] was “inactive” throughout. The Potency in test [9] is 5.49 µM (active); in [15] it was 3.47 µM (active); in test [10], 8.71 µM (active).

With `Cc1ccccc1OCC(O)CO` (centres undefined), the Potency result in test [1], in test [2], in test [3], in test [5], in test [7] and in [11] was “inactive” each time. The max activation in [6] was -0.0648%. Also, in test [10], the Potency was 27.5 µM (active).

With `Oc1cn2c(n1)Nc1ccc(Cl)c(Cl)c1C2`, the values for the activity change, negative = cytotoxicity in [1], in test [3] and in test [5] were -3.42% [at 19 µM], -2.03% [at 19 µM] and 6.29% [at 19 µM], respectively. The caspase-3/7 activation in test [4] is -0.902% [at 19 µM]. In addition, the max activation in test [6] is 0.479%. The Potency result in [13] and in test [14] was “inactive” each time. In addition, the activity change, negative = inhibition in test [9] is 3% [at 23.6 µM]; in test [7] it was -1.03% [at 15.8 µM]; in test [11], 40.9% [at 23.6 µM]. For the same compound, in [10], the Potency was 2.81 µM (active).

`CC(C(=O)O)c1ccc2c(c1)CC(=O)c1ccccc1S2` (centres undefined): the Potency result in [1], in test [2], in test [3], in test [5], in test [12] and in test [8] was “inactive” throughout. Also, the Potency entry in test [9], in test [7] and in test [11] was “inactive” in each case. Besides, the compound was called inactive in test [4].

In the case of `CN1CCN(CC(=O)N2c3ccccc3C(=O)Nc3cccnc32)CC1`, the activity change, negative = cytotoxicity is 5.67% [at 8.39 µM] in [1] and 7.7% [at 8.39 µM] in [3]. Further, in test [2], the caspase activation is -1.35% [at 8.39 µM]. For the same compound, in test [4], the caspase-3/7 activation was 0.448% [at 8.39 µM]. The activation in [12] is -11.1% [at 8.39 µM]. The activity change, negative = inhibition in test [8] is -4.49% [at 10.5 µM]; in [9] it was 8.9% [at 10.5 µM]; in test [15], 2.89% [at 10.5 µM]; in [10], 13.2% [at 10.5 µM]; in test [7], -0.112% [at 6.97 µM]; in test [11] it was 4.83% [at 10.5 µM].

For `Brc1ccc(-c2ccccc2)cc1`, the Potency entry in [1], in [2], in [3], in test [5], in [12] and in [8] was “inactive” throughout. For the same compound, the Potency result in [9], in test [7] and in test [11] was “inactive” each time. Also, the result in test [4] was inactive. Besides, the Potency in test [10] was 6.31 µM (active).

As for `CN(C)C(=O)CNC(=O)Cc1ccccc1`, the Potency entry in test [1], in [3], in [5], in test [12], in [8] and in test [9] was “inactive” in each case. The Potency result in test [15], in [10], in [7] and in test [11] was “inactive” throughout.

As to `CC1=C(C(=O)O)N2C(=O)[C@@H](NC(=O)[C@H](N)c3ccc(O)cc3)[C@H]2SC1`, the Potency result in test [1], in test [2], in test [3] and in test [7] was “inactive” each time. Also, in [4], the compound was classed as inactive. For the same compound, in test [6], the max activation is -3.3%.

Take `CCCC/C=C/C=C\C=O`: the Potency result in [1], in [2], in test [3], in [5], in test [15] and in [10] was “inactive” each time. Also, the Potency result in [7] was “inactive”. Besides, the result in [4] was inactive. The Potency in test [12] was 24.3 µM (active); in test [11] it was 39.9 µM (active).

Regarding `CCC(C)(CCC(C)C)C(=O)O` (centres undefined), the Potency result in [1], in [2], in test [3], in test [12], in [9] and in test [10] was “inactive” in each case. For the same compound, the Potency result in test [7] and in test [11] was “inactive” throughout. Besides, in test [4], the call was inactive. In addition, the Potency in test [8] was 28.3 µM (active); in [15], 35.6 µM (active).

Turning to `O=C(OCc1ccccc1)C(=O)OCc1ccccc1`, the Potency result in test [1], in test [2], in test [3], in test [5], in test [12] and in test [8] was “inactive” throughout. In addition, the Potency entry in [9], in test [15], in test [10], in test [7] and in test [11] was “inactive” throughout.

`CC(N)C(=O)OC(C)(C)Cc1ccc(Cl)cc1` (centres undefined): the Potency result in test [1], in [3], in test [5], in test [12] and in test [7] was “inactive” in each case. The Potency is 7.76 µM (active) in [8], 1.55 µM (active) in [9], 15.5 µM (active) in test [15] and 1.38 µM (active) in test [10].

On to `COc1cc(N)ccc1C`, for which the Potency entry in test [1], in test [2], in [3], in test [5] and in test [7] was “inactive” each time. The result in test [4] was inactive. Further, the Potency was 12.5 µM (active) in [8], 1.98 µM (active) in [9], 4.98 µM (active) in test [10] and 11.1 µM (active) in test [11].

For the compound `Cc1ccc2ccc(Cl)cc2n1`, the Potency entry in test [1], in test [2], in test [3], in test [5], in test [12] and in test [8] was “inactive” throughout. Moreover, the Potency result in test [9], in [15], in test [7] and in [11] was “inactive” throughout. Also, the call in [4] was inactive. Moreover, the Potency in test [10] was 15.5 µM (active).
